This is an account of results in PubChem BioAssay (NCI).

Molecules are shown by their SMILES. About 83,000 compounds went through this panel and 20% of them were active in at least one assay; those are over-represented in the sample as a whole.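 Cell lines were cultured in 96-well plates, exposed to a single compound concentration, and assessed for percent growth 48 hours later.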 Unmarked numbers belong to inactive results. Calls of active or inactive are those of the source. Rule for the calls: active = growth percent below 10; inactive = the rest.

Assay in all cases: NCI-60 one-dose screen, 48 h (100 = growth as untreated, 0 = no growth, -100 = all killed)
One test relates to DU-145 prostate. The note with it: 10 µM unless noted.
In another test the test system is K-562 leukemia. The note with it: 10 µM unless noted.
A further test relates to MALME-3M melanoma. The following applies: 10 µM unless noted.
For a further test, the system named is MDA-MB-231 breast. The note with it: 10 µM unless noted.
A further test deals with RXF 393 renal. The following applies: 10 µM unless noted.
The next test concerns SF-268 CNS. The following applies: 10 µM unless noted.
The test system of a further test is SF-295 CNS. The note with it: 10 µM unless noted.
Another test has as its system SF-539 CNS. The following applies: 10 µM unless noted.
Another test deals with UACC-257 melanoma. The following applies: 10 µM unless noted.
The subject of a further test is M14 melanoma. The following applies: 10 µM unless noted.
A further test concerns HCT-15 colon. The following applies: 10 µM unless noted.
The test system of another test is HT29 colon. The note with it: 10 µM unless noted.
The test system of another test is SNB-75 CNS. The note with it: 10 µM unless noted.
A further test deals with U251 CNS. The note with it: 10 µM unless noted.
A further test deals with PC-3 prostate. The following applies: 10 µM unless noted.
The next test has as its system SK-MEL-5 melanoma. The following applies: 10 µM unless noted.
The subject of a further test is UACC-62 melanoma. The following applies: 10 µM unless noted.
In a further test the test system is LOX IMVI melanoma. The following applies: 10 µM.
Another test deals with SK-MEL-28 melanoma. The following applies: 10 µM unless noted.

On to `CCC(C)(C)c1ccc(OCCCCCCN2CCN(c3ccncc3)CC2)cc1`, for which the growth is 35.5% with DU-145 prostate; -24.8% (active) with K-562 leukemia; -94.7% (active) in the test with MALME-3M melanoma; -77.6% (active) in the test with MDA-MB-231 breast; -62.5% (active) in the test on RXF 393 renal; 50.5% in the test with SF-268 CNS. Also, the growth with SF-295 CNS was -78% (active); in the test with SF-539 CNS, -72.4% (active); in the test on UACC-257 melanoma it was 18.4%; with M14 melanoma it was -68.7% (active); in the test with HCT-15 colon, -55.5% (active); in the test with HT29 colon, -39.8% (active). The growth was 69.6% in the test with SNB-75 CNS; -45.7% (active) in the test with U251 CNS; -4.93% (active) in the test with PC-3 prostate; -99.2% (active) in the test with SK-MEL-5 melanoma; -48% (active) in the test with UACC-62 melanoma; -96.8% (active) in the test with LOX IMVI melanoma. The growth in the test on SK-MEL-28 melanoma was -18.9% (active).

In the case of `CCN(CC)c1ccnc(CNCCSC(c2ccccc2)(c2ccccc2)c2ccc(OC)cc2)c1`, the growth with DU-145 prostate was -25.3% (active); in the test on K-562 leukemia, -23.6% (active); in the test on MALME-3M melanoma it was -92.5% (active); with MDA-MB-231 breast, -45.5% (active); in the test with RXF 393 renal it was -26% (active); in the test on SF-268 CNS, 4.54% (active). In addition, the growth with SF-295 CNS was -93.7% (active); with SF-539 CNS it was -95.8% (active); in the test on UACC-257 melanoma, -45.3% (active); with M14 melanoma it was -74.7% (active); in the test with HCT-15 colon it was -58.2% (active); in the test with HT29 colon it was -63.1% (active). Also, the growth is 3.35% (active) with SNB-75 CNS; -80.3% (active) in the test with U251 CNS; -36% (active) in the test on PC-3 prostate; -99.9% (active) in the test with SK-MEL-5 melanoma; -39.3% (active) with UACC-62 melanoma; -99.2% (active) with LOX IMVI melanoma. Moreover, the growth in the test with SK-MEL-28 melanoma is -48.5% (active).

In the case of `Cc1ccc(-n2c(-c3cc4ccccc4nc3Cl)noc2=O)cc1`, the growth with DU-145 prostate is 105%; with K-562 leukemia, 30.6%; with MALME-3M melanoma, 93.3%; in the test with MDA-MB-231 breast, 63.6%; in the test on RXF 393 renal, 92.4%; in the test with SF-268 CNS, 86.7%. The growth in the test with SF-295 CNS was 76.1%; in the test with SF-539 CNS, 84%; in the test on UACC-257 melanoma, 95%; in the test on M14 melanoma it was 72.7%; in the test on HCT-15 colon, 39.1%; with HT29 colon, 110%. Further, the growth in the test on SNB-75 CNS was 40.1%; with U251 CNS it was 83.7%; with PC-3 prostate, 75.5%; in the test on SK-MEL-5 melanoma, 66.1%; in the test with UACC-62 melanoma, 56%; in the test on LOX IMVI melanoma, 85.1%. In the test on SK-MEL-28 melanoma, the growth was 97.1%.

For `CC(C)CSc1nc(NCCc2c[nH]c3ccccc23)c(C#N)c(-c2ccc(Cl)cc2)n1`, the growth in the test with DU-145 prostate is 67.1%; in the test on K-562 leukemia it was 13.6%; in the test on MALME-3M melanoma, 81.9%; in the test on MDA-MB-231 breast, 48.2%; in the test on RXF 393 renal, 31%; in the test with SF-268 CNS, 55%. In addition, the growth is 66.4% in the test with SF-295 CNS; 60.9% in the test with SF-539 CNS; 85.8% in the test with UACC-257 melanoma; 67.6% in the test with M14 melanoma; 29.8% with HCT-15 colon; 15.1% in the test with HT29 colon. For the same compound, the growth is 77.3% in the test with SNB-75 CNS; 23.8% in the test on U251 CNS; 23.1% in the test with PC-3 prostate; 30% in the test with SK-MEL-5 melanoma; 74.1% in the test with UACC-62 melanoma; 22.5% in the test with LOX IMVI melanoma. The growth in the test with SK-MEL-28 melanoma was 72.1%.

For the compound `Clc1ccc(-c2ccc(OCCCN3CCN(c4ccncc4)CC3)cc2)cc1`, the growth in the test with DU-145 prostate is 69.1%; in the test on K-562 leukemia, -45.6% (active); in the test on MALME-3M melanoma, 84.2%; in the test with MDA-MB-231 breast, 33.1%; with RXF 393 renal it was 15.3%; in the test with SF-268 CNS, 75.9%. Also, the growth was 40.6% with SF-295 CNS; 30% in the test with SF-539 CNS; 90.2% with UACC-257 melanoma; -54.6% (active) with M14 melanoma; -66% (active) with HCT-15 colon; -30.6% (active) in the test on HT29 colon. The growth in the test on SNB-75 CNS is 83.6%; in the test on U251 CNS, 35.7%; with PC-3 prostate, 24.6%; in the test with SK-MEL-5 melanoma, 13.7%; in the test on UACC-62 melanoma it was 74%; with LOX IMVI melanoma, -89.8% (active). Moreover, the growth in the test with SK-MEL-28 melanoma is 90.1%.

Consider `CC1(C)CC[C@]2(C(=O)Nc3ccc(Br)cc3)CC[C@]3(C)C(=CCC4[C@@]5(C)C[C@@H](O)[C@H](O)[C@@](C)(CO)C5CC[C@]43C)C2C1` (some centres not stated), for which the growth with DU-145 prostate was 21.5%; in the test on K-562 leukemia, 5.08% (active); in the test with MALME-3M melanoma, 33.2%; in the test with MDA-MB-231 breast, -43.3% (active); in the test on RXF 393 renal, -64.5% (active); in the test with SF-268 CNS it was 43.8%. Moreover, the growth was -13.3% (active) with SF-295 CNS; -5.36% (active) in the test on SF-539 CNS; 11.1% in the test on UACC-257 melanoma; 31.9% in the test on M14 melanoma; -13% (active) in the test on HCT-15 colon; -60.9% (active) with HT29 colon. Further, the growth in the test on SNB-75 CNS is 57.8%; in the test on U251 CNS, -18.9% (active); in the test with PC-3 prostate it was -13.8% (active); in the test on SK-MEL-5 melanoma, -94.4% (active); with UACC-62 melanoma, 8.99% (active); with LOX IMVI melanoma, -86.7% (active). Further, in the test with SK-MEL-28 melanoma, the growth was 32.1%.

Take `CC(C)Sc1nc(NCCc2c[nH]c3ccccc23)c(C#N)c(-c2ccccc2)n1`: the growth with DU-145 prostate is 42.5%; in the test on K-562 leukemia it was 8.87% (active); in the test on MALME-3M melanoma, 55.8%; with MDA-MB-231 breast, -17.3% (active); in the test on RXF 393 renal, -27.6% (active); with SF-268 CNS, 45%. Also, the growth is -14.3% (active) in the test with SF-295 CNS; 40.8% with SF-539 CNS; 86.4% in the test on UACC-257 melanoma; 42.7% in the test on M14 melanoma; -19.9% (active) in the test with HCT-15 colon; -30.6% (active) with HT29 colon. Also, the growth in the test with SNB-75 CNS was 60.6%; in the test on U251 CNS, 15.5%; in the test with PC-3 prostate it was 12.6%; in the test with SK-MEL-5 melanoma, -6.58% (active); in the test with UACC-62 melanoma, 79.4%; with LOX IMVI melanoma, -68.7% (active). In the test with SK-MEL-28 melanoma, the growth is 81.5%.

As to `CCC(C)(C)c1ccc(OCCCCN2CCN(c3ccncc3)CC2)cc1`, the growth in the test with DU-145 prostate is 60.8%; in the test with K-562 leukemia it was -1.88% (active); in the test with MALME-3M melanoma, -85% (active); in the test with MDA-MB-231 breast, -30.9% (active); in the test with RXF 393 renal, -7.66% (active); in the test with SF-268 CNS it was 66.7%. For the same compound, the growth in the test on SF-295 CNS is -35.6% (active); in the test on SF-539 CNS it was -36% (active); in the test on UACC-257 melanoma, 37.5%; in the test with M14 melanoma, -56.6% (active); with HCT-15 colon, -1.1% (active); with HT29 colon, 6.61% (active). Moreover, the growth was 69.5% with SNB-75 CNS; -11.8% (active) in the test with U251 CNS; 19.3% with PC-3 prostate; -99.4% (active) with SK-MEL-5 melanoma; -74.5% (active) in the test with UACC-62 melanoma; -76.8% (active) in the test with LOX IMVI melanoma. For the same compound, in the test on SK-MEL-28 melanoma, the growth is -6.03% (active).
